Measured values as given in PubChem BioAssay (NCATS).
Records with an inconclusive call do not appear. Entries that show only a call come without a potency. Values without a mark were called inactive. The source made the active and inactive calls. Calls come from the whole dose curve; as a rule, active = well fitted inhibition curve with a large enough effect; inconclusive = small, poorly fitted or top-dose-only effect; inactive = flat fitted curve, though single readings scatter.

Experiment: qHTS to identify inhibitors of the type 1 interferon - major histocompatibility complex class I in skeletal muscle: primary screen against the NCATS LOPAC collection (AID 1347405);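 note: human myoblasts with HiBiT tag on endogenous HLA-B stimulated by IFN-beta; lytic HiBiT luminescence reporting HLA-B protein level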
Conditions: iHSKM muscle cells, IFN-b-induced MHC-I HiBiT luminescence, 24 h; series mostly up to 45.9 µM
Outline: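 IFN-beta-stimulated (4 ng/ml) HLA-B HiBiT knock-in myoblasts, compound-treated 24 hrs up to 46 uM final; signal via LgBiT complementation and furimazine luminescence.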

SMILES	Potency
OC[C@H]1O[C@@H](n2cnc3c(NC4CCCC4)ncnc32)[C@H](O)[C@@H]1O	inactive
CN1CC(=O)N/C1=N/C(=O)Nc1cccc(Cl)c1	inactive
Cc1ccc(O)c(N=Nc2ccccc2)n1	inactive
CC(N)C(=O)OC(C)(C)Cc1ccc(Cl)cc1 (centres undefined)	inactive
CCC1C(=O)OCC1Cc1cncn1C (centres undefined)	inactive
Nc1ccn([C@H]2O[C@H](CO)[C@@H](O)C2(F)F)c(=O)n1	inactive

Experiment: qHTS to identify inhibitors of the type 1 interferon - major histocompatibility complex class I in skeletal muscle: primary screen against the NCATS Pharmaceutical Collection (AID 1347407);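 note: luminescence of HiBiT knocked into endogenous HLA-B as interferon-induced MHC class I level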
Conditions: human skeletal muscle cells, IFN-b-induced MHC-I HiBiT luminescence, 24 h; series mostly up to 45.9 µM
Outline: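 Luminescence from HiBiT-tagged endogenous HLA-B*08:01 served as the read-out of IFN-beta-induced MHC class I in CRISPR-engineered C25cl48 myoblasts. Cells received 4 ng/ml IFN-beta plus compound (high final 46 uM, […]) for 24 h.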

SMILES	Potency	activity change, negative = inhibition
Nc1ccc(C(=O)O)c(O)c1	inactive	–
O=C(OCc1ccccc1)c1ccccc1	inactive	–
C#CC1(O)CC[C@H]2[C@@H]3CCC4=CCCC[C@@H]4[C@H]3CC[C@@]21C (some centres undefined)	inactive	–
O=C(O)Cc1cccc(-c2cc(CCCCCCc3ccc(O[C@H]4O[C@H](CO)[C@@H](O)[C@H](O)[C@@H]4O)c(-c4cccc(CC(=O)O)c4)c3)ccc2O[C@H]2O[C@H](CO)[C@@H](O)[C@H](O)[C@@H]2O)c1	–	-3.38% [at 0.727 µM]
NCCO	inactive	–
CCCCCCCCCCCCCCCCCC(=O)O	inactive	–
Nc1cc(-c2ccncc2)c[nH]c1=O	inactive	–
O=Cc1ccc(O)c(O)c1O	inactive	–
Cc1ccc(C(=O)c2ccc(CC(=O)O)n2C)cc1	inactive	–
Cc1c(C(=O)O)c(O)cc2c1C(=O)c1c(O)c([C@@H]3O[C@H](CO)[C@@H](O)[C@H](O)[C@H]3O)c(O)c(O)c1C2=O	inactive	–
CC(C(=O)O)c1ccc(C(=O)c2cccs2)cc1 (centres undefined)	inactive	–
O=C(O)/C=C\C(=O)O	inactive	–
CC(C(=O)O)c1ccc2c(c1)[nH]c1ccc(Cl)cc12 (centres undefined)	inactive	–
